CtBP-E1A blk: qHTS Assay for Inhibitors of the CtBP/E1A Interaction | CtBP / adenovirus E1A interaction (AlphaScreen) | AlphaScreen GST-E1A/His-CtBP binding, 1536-well; stronger effect = lower value | activity change, % (test concentration not listed) | 340,000 tested, 0.49% active; note: % is set by controls: 0 for no effect and ±100 for the full control effect
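Steps: dispense buffer (Tris pH 8.0, NaCl 300 mM, TCEP 1 mM, BSA, Tween 20); add 5X protein mix (GST-E1A, His-CtBP, 125 nM each); pin 23 nL compound; 2 h at 37 °C, dark; add 5X beads (50 ug/mL); 1 h; read.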
GLS inhibitor: qHTS for Inhibitors of Glutaminase (GLS); Glutaminase kidney isoform, mitochondrial (Homo sapiens), O94925; GLS enzymatic activity, qHTS titration; Potency, µM (series often up to 45.5 µM), for the others: top-dose activity change, negative = inhibition, usual class: inhibitors; 410,000 tested, 0.21% active; AID 624170, 2012; active = well fitted inhibition curve with a large enough effect; inconclusive = small, poorly fitted or top-dose-only effect, or another doubt; inactive = no such curve, though single readings can be large or run the other way; note: potency is the fitted concentration of half-maximal effect; % is set by controls: 0 for no effect and ±100 for the full control effect
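Human kidney-isoform GLS in 45 mM KH2PO4 pH 8.2, 0.02% Tween-20, with compound, started with 1mM L-Glutamine (added stock). Glutamate oxidase/HRP/Amplex red coupled fluorescence read at start and after 30 min at RT.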
Six1-Eya2 inh: qHTS Assay for Inhibitors of the Six1/Eya2 Interaction; Homeobox protein SIX1 (Homo sapiens) + Protein phosphatase EYA2 (Homo sapiens), …; AlphaScreen GST-Six1/His-Eya2 binding, biochemical; stronger effect = lower value; activity change, % (concentration not given with the values); 360,000 tested, 0.56% active; note: % is set by controls: 0 for no effect and ±100 for the full control effect
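Six1/Eya2 binding was read as AlphaScreen signal after compounds were pinned into GST-Six1 plus His-tagged Eya2 (5X stock 250/500 nM) in pH 8.0 Tris/NaCl/TCEP buffer, beads added, then incubated 1 h, 37 C, dark.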
CXXC DNA block: qHTS Fluorescence Polarization Assay for Inhibitors of MLL CXXC domain - DNA interaction | Potency, µM (top dose mostly 115 µM), for inactives: at the top dose activity change, negative = inhibition, most hits filed as inhibitors | 290,000 tested, 0.037% active | AID 2662, 2010 | MLL-CXXC / FITC-HOXA9 DNA fluorescence polarization; active = well fitted inhibition curve with a large enough effect in the polarisation, with a control signal flat, not every such curve was filed as active; inconclusive = small, poorly fitted or top-dose-only effect, or effect the other way, or a change in a side signal; inactive = no such curve, though single readings can be large or run the other way; the % refers to the polarisation; note: potency is the fitted concentration of half-maximal effect
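Purified MLL-CXXC (added from a 7 uM solution) was preincubated 5 min at ambient with pinned compounds in 50 mM Tris-HCl pH 7.5, 50 mM NaCl, 1 mM DTT, 0.05% BSA. Fluorescein-labeled HOX-A9 DNA (50 nM solution) followed, 30 min, then polarization read.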
Menin MLL FP FL: qHTS Assay for Inhibitors Targeting the Menin-MLL Interaction in MLL Related Leukemias: Competition With Fluorescein Labeled MLL-derived Peptide; Fluorescence polarization, fluorescein-MLL peptide displacement from menin; AID 1766, 2009; FP activity change, % at 61.4 µM; 290,000 tested, under 10 active; active = well fitted curve in the direction sought with a large enough effect in the polarisation, not every such curve was filed as active; inconclusive = small, poorly fitted or top-dose-only effect, or effect the other way, or a change in a side signal; inactive = no such curve, though single readings can be large or run the other way; the % refers to the polarisation; note: % of control where 0% means no effect
Menin MLL FP TR: qHTS Assay for Inhibitors Targeting the Menin-MLL Interaction in MLL Related Leukemias: Competition With Texas Red Labeled MLL-derived Mutant Peptide; O00255; 270,000 tested, 0.23% active; Potency, µM (titrated, usually from 61.6 µM), for the others: at the top dose FP activity change, negative = inhibition, hits mostly inhibitors; AID 1768, 2009; Menin + Texas Red MLL mutant peptide, fluorescence polarization; active = well fitted inhibition curve with a large enough effect in the polarisation, with a control signal flat, not every such curve was filed as active; inconclusive = small, poorly fitted or top-dose-only effect, or effect the other way, or a change in a side signal; inactive = no such curve, though single readings can be large or run the other way; the % refers to the polarisation; note: potency is the fitted concentration of half-maximal effect; % of control where 0% means no effect
* hit, by the source's call; ? = inconclusive; / = not tested or not shown; ! = not active in a repeat; [ ] = dose if it differs, or a comment. An excerpt weighted towards active compounds, which were near 0.83% of everything screened. Cut-off read from the data, not from the text of the source, unless noted: active = activity change below about -65%; inconclusive = mostly about -30% to -63%; inactive = weaker than that.

SMILES | CtBP-E1A blk | GLS inhibitor | Six1-Eya2 inh | CXXC DNA block | Menin MLL FP FL | Menin MLL FP TR
CCCCc1oc2ccc(NS(C)(=O)=O)cc2c1C(=O)c1ccc(OCCCN(CCCC)CCCC)cc1 | / | -3% | / | / | / | /
NC(=O)c1cc2ccccc2o/c1=N/NC(=O)c1cccs1 | -26 | 7% | ? | 1% | 3 | -4%
COC(=O)c1ccccc1NC1=C/C(=N\S(=O)(=O)c2cccs2)c2ccccc2C1=O | ? | -7% | -84*! | -22% | 1 | ?
CC1Cc2ccccc2N1NC(=O)c1ccc(Cl)c(S(N)(=O)=O)c1 (centres undefined) | -12 | 6% | -85* | 20% | 0 | -1%
OC[C@@H]1O[C@H](O)[C@H](O)[C@@H](O)[C@@H]1O | / | / | / | / | 1 | -8%
Cc1ccc(/C=N/NC(=O)C2CC(=O)N(c3ccccc3)C2)s1 (centres undefined) | 0 | -11% | 16 | -1% | 1 | -5%
CCc1c(C(=O)Nc2ccccc2)c(C)[nH]c(=S)c1C#N | 8 | 11µM* | -1 | -22% | 1 | -5%
Cc1onc(-c2c(Cl)cccc2Cl)c1C(=O)N[C@@H]1C(=O)N2[C@@H]1SC(C)(C)[C@@H]2C(=O)O | -1 | 10µM*! | 6 | 5% | -1 | 35%
C/C=C(\C)C(=O)OC1CC(C)(C)C[C@H]2C3=CC[C@@H]4[C@@]5(C)CCC(O[C@@H]6O[C@@H](C(=O)O)[C@@H](O)C(O[C@@H]7OC[C@H](O)[C@@H](O)[C@@H]7O[C@@H]7OC(CO)C(O)[C@@H](O)[C@@H]7O)C6O[C@@H]6OC(CO)C(O)C(O)C6O)[C@@](C)(CO)[C@@H]5CC[C@]4(C)[C@]3(C)CC(O)[C@@]12CO (some centres undefined) | 7 | 13µM* | -8 | / | / | /
NC(=S)N/N=C/c1ccccc1OC(=O)/C=C/c1ccccc1 | -93* | 17% | ? | 73% | / | /
COc1ccc(C(=O)NCCn2cc(SCc3c(F)cccc3Cl)c3ccccc32)cc1 | / | 1% | / | / | / | /
CCOc1ccccc1N1CCN(C2=C(NS(=O)(=O)c3cccs3)C(=O)c3ccccc3C2=O)CC1 | -76* | 17% | -65* | 5% | 2 | -5%
CCCc1cc(-n2ccnc2C)n2c(nc3ccccc32)c1C#N | 4 | 6% | -1 | / | / | /
O=C(Nc1nc(-c2ccc(S(=O)(=O)N3CCCCCC3)cc2)cs1)c1cccs1 | -70* | 1% | ? | 25% | 4 | 22µM*
COc1cc(/C=N/NC(=O)CCC(=O)NCc2ccccc2)cc(OC)c1OC | -66* | 3% | -12 | 4% | 3 | 6%
O=C(c1cnccn1)N1CCC2(CC1)CN(C(c1ccccc1)c1ccccc1)C2 | / | / | / | / | -6 | -21%
CCCNC(=O)OC[C@@H]1O[C@H](CCO/N=C\[C@@H](C)[C@H](OCc2ccccc2)C(C)C)C=C[C@@H]1Oc1ccc(OC)cc1 | / | / | / | / | 2[11.7 µM] | -8%[11.7 µM]
C#C[C@@]1(O)CC[C@@H]2[C@@H]3CCC4=CC(=O)CC[C@@H]4[C@H]3CC[C@]21C | / | / | / | / | -4[24.8 µM] | 2%[24.8 µM]
C/C(=N\Nc1ccc(Cl)c(C(=O)O)c1)c1cc2ccccc2o1 | 6 | 10µM* | -20 | -4% | 2 | ?
O=C1/C(=C/C=C/c2ccco2)SC(=S)N1NS(=O)(=O)c1ccccc1 | -15 | 16µM* | ? | 2% | ? | /
COc1ccc(S(=O)(=O)n2oc(=O)cc2-c2ccccc2)cc1 | -73* | 10% | -90* | 14% | 6 | 10%
O=C(O)c1cc(Cl)c2c(c1)OCO2 | / | 20µM* | 2 | -15% | 1 | /
COc1cc(N2CCCC2)c(OC)cc1/C=C(/C#N)c1ccc(F)cc1 | ? | 54% | -78* | 1% | ? | -27%
Cc1cc(C)c2c(c1)-c1c(ssc1=S)C(C)(C)N2C(=O)CSc1nncn1C | -67* | 9% | -67* | 5% | 3 | -12%
S=C(NCc1ccccc1)NCc1ccccc1Cl | -68* | 3% | -3 | 0% | / | /
